Test results published in PubChem BioAssay (NCI).
Compounds without any hit were thinned out: in the full panel of roughly 83,000, 20% have a hit.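 In brief: 96-well plates, 48 h treatment, single concentration, percent growth endpoint.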 Unmarked numbers belong to inactive results. Calls of active or inactive are those of the source. Rule for the calls: active = growth percent below 10; inactive = the rest.

The molecules below were run on MDA-MB-468 breast (assay: NCI-60 one-dose screen, 48 h (100 = growth as untreated, 0 = no growth, -100 = all killed)). Settings: 10 µM unless noted.

SMILES | growth
COc1ccc(C=C2c3ccccc3-c3ccccc32)cc1 | 41.3%
O=C(N/N=C\c1ccc(F)cc1)c1ccc2nc(-c3ccc(Br)cc3)[nH]c2c1 | 34.7%
CC12OC(CC(O)C1O)n1c3ccccc3c3c4c(c5c6ccccc6n2c5c31)C(=O)N(CCN1CCOCC1)C4=O (centres undefined) | -30.4% (active)
CCOC(CNCc1cc(C)c2[nH]c3ccccc3c2c1C)OCC | 67.6%
COc1ccc(/C=C2\CN(Cc3cn(CCNc4ccnc5cc(Cl)ccc45)nn3)C/C(=C\c3ccc(OC)c(OC)c3)C2=O)cc1OC | -37.7% (active)
Cc1ccccc1COc1ccc(-c2onc(C)c2-c2ccc(Cl)cc2)cc1 | 36.1%
c1ccc(-c2nc(Nc3ccc(-c4nc5ccccc5[nH]4)cc3)nc(N3CCOCC3)n2)cc1 | -62.7% (active)
CCC(CC)NCCCCCNc1cc(OC)cc2cccnc12 | 57.8%
COc1ccc(/C=C(\C#N)n2nnc3c(F)cccc32)cc1 | -7.36% (active)
O=C1c2cccnc2C(=O)c2c1c(C(=O)OCCc1ccccn1)c1ccccn21 | -23% (active)
Oc1c(Cl)cc(Cl)c(Cl)c1Cc1c(O)c(Cl)cc(Cl)c1Cl | 4.35% (active)
COc1cc2c(cc1-c1c(C)noc1C)ncc1nc(C3CCCC3)n([C@H](C)COC(F)F)c12 | 32.7%
C=C1C(=O)O[C@H]2[C@H]1CC/C(COC(=O)c1ccc(C(=O)O)s1)=C\CC[C@@]1(C)O[C@@H]21 | -46.7% (active)
COC(=S)SCN(CSC(=S)OC)c1ccc(Cl)cc1 | 95.1%
c1ccc2c(Cc3csc4ccccc34)csc2c1 | 74%
COc1cc(-c2c(C#N)c(N)n3c(nc4ccccc43)c2C#N)cc(Br)c1OC | 36.5%
O=c1oc2ccc(F)cc2c(=O)n1-c1ccc(F)cc1F | -4.2% (active)
COc1ccc(NC(=O)c2sc3nc(C)c(C(O)c4ccc(OC)cc4)cc3c2N)cc1 (centres undefined) | 24.8%
Cc1cc(N(CCCNc2ccnc3cc(Cl)ccc23)Cc2ccccn2)nc(N2CCCC2)n1 | 88.3%
C=C(CNCCO)[C@@H]1CC[C@]2(CO)CC[C@]3(C)[C@H](CC[C@@H]4[C@@]5(C)CCC(NCCc6ccc(O)cc6)C(C)(C)[C@@H]5CC[C@]43C)[C@@H]12 (some centres undefined) | -77.3% (active)

SMILES | growth
COC(=O)[C@@]1(C)CC[C@]2(C)CC[C@]3(C)C4=CC=C5C(=CC(=O)C(O)=C5C)[C@]4(C)[C@@H](O)C[C@@]3(C)[C@@H]2C1 | 10.1%
CCCCN1C(=O)/C(=c2\sc3n(c2=O)C2C(NN=3)N(CC)C(=O)N2CC)c2cc(C)ccc21 (centres undefined) | 65.4%
[O-]c1c[n+](-c2ccc(Cl)cc2)no1 | 98.7%
Oc1cc2ccccc2c(-c2c(O)c(O)cc3ccccc23)c1O | 26.6%
CC(C)n1nc(C#Cc2cccc(NC(=O)c3cccc(C(F)(F)F)c3)c2)c2c(N)ncnc21 | 8.73% (active)
C/C(=N/O)c1ccc(F)cc1 | 75%
Fc1ccc(-c2nc(C(Cl)Cl)nc3cc(-c4ccccc4)nn23)cc1 | -52.7% (active)
Cc1ccc(N2CCN(C(=S)c3cccs3)CC2)cc1 | 88.7%
O=C1Nc2ccccc2/C1=N/c1nc(-c2ccc(Cl)cc2)cs1 | 59%
CCCCN(CCCC)Cc1c(C)[nH]c2cc(OC)ccc2c1=O | 113%
CCCCCCCCCCCCCCCCCCOc1cccc(CCOP(=O)(O)OCC[N+](C)(C)C)c1 | 94.2%
O=C1/C(=C/c2ccc([N+](=O)[O-])o2)Oc2ccc(Cl)cc21 | -34.5% (active)
CCOC(=O)CCCC(=O)OCC | 116%
CCCCCCCCn1ccc2cc(NC(=O)Cn3cc(CN4CCC(C)CC4)nn3)ccc21 | -52.9% (active)
Cc1cc(-c2ccccc2)cc(C)n1 | 103%
O=C(CSc1ccc(Cl)cc1)Nc1ccc(-c2nc3ccccc3s2)c(Cl)c1 | 52.1%
NS(=O)(=O)c1ccc(C2C3=C(CCCC3=O)OC3=C2C(=O)c2ccccc2C3=O)cc1 (centres undefined) | -47.4% (active)
CS(=O)(=O)c1ccc(-c2cnn3ccc(-c4cccc(S(=O)(=O)C5CC5)c4)nc23)cc1 | 27.7%
Cc1cc(N2CCCCC2)nc(NC2CCCC(Nc3ccnc4cc(Cl)ccc34)C2)n1 (centres undefined) | -77.6% (active)
